Laboratory results as given in PubChem BioAssay AID1259417 (TB Discovery Research, Infectious Disease Research Institute, 2018).
The campaign covered roughly 1,100 compounds. About 760 (69%) were called active. How the calls were made is not given here. The set was probably picked from earlier hits. This is one part of the list.

Test: M. tuberculosis growth inhibition, HTS (AID 1259417);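 further: bacteria grown with compound for 5 days at 37 °C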
Conditions: stronger effect = higher value, concentration not given here
[1] = M. tuberculosis DsRed fluorescence growth inhibition
[2] = M. tuberculosis growth inhibition

O=C(CSc1nc2ccccc2c(=O)[nH]1)NCc1ccccc1
inhibition [1]: 101% (active)
inhibition [2]: 100%

Cc1cc(NC(=O)c2ccc([N+](=O)[O-])o2)c(C)cc1I
inhibition [1]: 88% (active)
inhibition [2]: 92%

COc1cc(NC(=O)c2cc3ccccc3o2)ccc1NC(=O)c1ccccc1Cl
inhibition [1]: 2.65% (inactive)
inhibition [2]: -0.577%

COc1cccc(-n2nnnc2S(C)(=O)=O)c1
inhibition [1]: 99.7% (active)
inhibition [2]: 100%

COC(=O)CSc1nnc(NC(=O)c2ccc(Cl)cc2)s1
inhibition [1]: 88.6% (active)
inhibition [2]: 86.6%

Nc1c2c(nc3sc4c(c13)CCCC4)CCCC2
inhibition [1]: 99.7% (active)
inhibition [2]: 101%

O=S(Cc1ccccc1)c1nc2ccccc2s1 (centres undefined)
inhibition [1]: 51.3% (active)
inhibition [2]: 74.9%

Clc1ccc(SCCCn2ccnc2)cc1
inhibition [1]: 100% (active)
inhibition [2]: 99.6%

CN(C)C(=S)Nc1nc2ccccc2s1
inhibition [1]: 99.7% (active)
inhibition [2]: 99.8%

CCOC(=O)c1cccc(NC(=O)C(Cl)Cl)c1
inhibition [1]: 47.5% (active)
inhibition [2]: 52.3%

Cc1ccc(-c2csc3nc(SCC(N)=O)n(-c4ccccc4)c(=O)c23)cc1C
inhibition [1]: 4.1% (inactive)
inhibition [2]: -0.946%

O=C(/C=C/c1ccco1)Nc1nc(-c2ccccn2)cs1
inhibition [1]: 88.5% (active)
inhibition [2]: 89%

CCCC(=O)OCCNc1cc(SCc2ccco2)c2nonc2c1[N+](=O)[O-]
inhibition [1]: 22% (inactive)
inhibition [2]: 21%

CC(C)(C)c1ccc(C(=O)Nc2nc3ccccc3[nH]2)cc1
inhibition [1]: 65.8% (active)
inhibition [2]: 86.5%

Cc1cn2c3c(=O)[nH]c(=O)n(C)c3nc2n1CCCNc1ccccc1
inhibition [1]: 34.8% (active)
inhibition [2]: 31.6%

Cc1cc(OCC(=O)NC2C3CC4CC(C3)CC2C4)cc(C)c1Br (centres undefined)
inhibition [1]: 98.6% (active)
inhibition [2]: 72%

CSc1ncc(C(=O)NCc2ccco2)cn1
inhibition [1]: 35.2% (active)
inhibition [2]: 25.2%

Cc1ccc(C)c(N=Nc2nc3ccccc3n2C)c1
inhibition [1]: 100% (active)
inhibition [2]: 99.1%

Cc1cccc(OCCCn2cnc3cc(C)c(C)cc32)c1
inhibition [1]: 88% (active)
inhibition [2]: 97.5%

O=C(Nc1nnc(-c2ccco2)o1)c1cccc(C(F)(F)F)c1
inhibition [1]: 88.4% (active)
inhibition [2]: 94.4%

O=C(CCc1ccccc1)NC(=S)Nc1ccc(N2CCCCC2)cc1
inhibition [1]: 82.8% (active)
inhibition [2]: 59.4%

c1c2c(cc3sc(N4CCCC4)nc13)OCO2
inhibition [1]: 100% (active)
inhibition [2]: 99.8%

CCC(=O)N1CCN(c2ccc(Cl)cc2NC(=O)CC23CC4CC(CC(C4)C2)C3)CC1
inhibition [1]: 6.85% (inactive)
inhibition [2]: 6.57%

COc1cccc(-c2nnc(NC(=O)c3cccc(F)c3)o2)c1
inhibition [1]: 89.3% (active)
inhibition [2]: 93.2%

O=S1(=O)C=C(Sc2nnc(-c3ccncc3)o2)c2ccccc21
inhibition [1]: 100% (active)
inhibition [2]: 101%

COc1ccc(OC(C)C(=O)Nc2ccc(I)cc2)cc1 (centres undefined)
inhibition [1]: 76% (active)
inhibition [2]: 79.3%

CC(=O)Nc1nc2ccccc2n1Cc1ccccc1
inhibition [1]: 81.5% (active)
inhibition [2]: 85.5%

COc1ccc(NC(=O)c2ccc(C#CC(C)(C)O)s2)cc1
inhibition [1]: 58.8% (active)
inhibition [2]: 31.9%

N#Cc1nc(-c2cccs2)oc1NCCc1ccccc1
inhibition [1]: 100% (active)
inhibition [2]: 100%

COCCNS(=O)(=O)c1ccc(-c2ccc(C)cc2)cc1
inhibition [1]: 98.6% (active)
inhibition [2]: 98.3%

CCOC(=O)c1cc(-c2csc(-c3ccc(C(F)(F)F)cc3)n2)on1
inhibition [1]: 63.4% (active)
inhibition [2]: 83.4%

Cc1ccc(Cl)cc1N1CCN(CC(O)COc2ccc(C(=O)c3ccccc3)cc2)CC1 (centres undefined)
inhibition [1]: 16.7% (inactive)
inhibition [2]: 1.47%

S=C(NCc1ccc(Cl)cc1)N1CCN(CC=Cc2ccccc2)CC1
inhibition [1]: 5.55% (inactive)
inhibition [2]: -11%

COc1c2ccoc2nc2c(OC)cccc12
inhibition [1]: 98.6% (active)
inhibition [2]: 99.6%

CCOC(=O)CSc1nnc(-c2cccc(Br)c2)o1
inhibition [1]: 67.1% (active)
inhibition [2]: 85.8%

Brc1c(OCCCn2ccnc2)ccc2ccccc12
inhibition [1]: 98.3% (active)
inhibition [2]: 99%

CCOC(=O)CSc1cc(C)nc2ccc(C)cc12
inhibition [1]: 96.8% (active)
inhibition [2]: 99.3%

Cc1ccc(C(=O)NCCSC(C)(C)C)cc1[N+](=O)[O-]
inhibition [1]: -1.92% (inactive)
inhibition [2]: -26.5%

OC(COc1ccccc1Cl)CN1CCN(C(c2ccccc2)c2ccccc2)CC1 (centres undefined)
inhibition [1]: -4.97% (inactive)
inhibition [2]: -9.36%

COC(=O)c1ccc(NC(=O)CSc2nc(-c3ccccc3C)ns2)cc1
inhibition [1]: 15.6% (active)
inhibition [2]: 32.6%

O=C(CCNc1ccc(-c2ccccc2)cc1)c1ccco1
inhibition [1]: 34.2% (active)
inhibition [2]: 84.3%

Cc1ccn2c(-c3csc(Nc4ccccn4)n3)c(C)nc2c1
inhibition [1]: 98.9% (active)
inhibition [2]: 100%

O=C(Nc1nnc(C2=COCCO2)o1)c1cccc(Cl)c1
inhibition [1]: 12.5% (inactive)
inhibition [2]: 27.2%

O=C(Nc1nnc(-c2ccc(Cl)s2)o1)c1ccc([N+](=O)[O-])o1
inhibition [1]: 95.4% (active)
inhibition [2]: 87.9%

O=C(NCc1ccc2c(c1)OCO2)c1cnn2c1NC(c1cccs1)CC2C(F)(F)F (centres undefined)
inhibition [1]: 100% (active)
inhibition [2]: 94.1%

CC1CCc2sc3ncnc(NCCc4ccccc4)c3c2C1 (centres undefined)
inhibition [1]: 35.8% (active)
inhibition [2]: 35.3%

O=c1[nH]c(C=Cc2cccc3ccccc23)nc(O)c1[N+](=O)[O-]
inhibition [1]: 3.53% (inactive)
inhibition [2]: 9.27%

COc1ccc(CCNc2cc(C)nc3c(-c4ccccc4)c(C)nn23)cc1OC
inhibition [1]: 98.5% (active)
inhibition [2]: 98.9%

Cc1ccc(-c2nnc(NC(=O)c3ccccc3C)o2)c(C)c1
inhibition [1]: 84.4% (active)
inhibition [2]: 87.2%

CCOc1cc(CNCCO)cc(Br)c1OCc1ccc(Cl)cc1Cl
inhibition [1]: 37.7% (active)
inhibition [2]: 41.3%

Cc1ccc(C(=O)NCCC2=CCCCC2)cc1Br
inhibition [1]: 86.6% (active)
inhibition [2]: 67.2%

COc1cc(CNC23CC4CC(CC(C4)C2)C3)ccc1OCc1ccccc1
inhibition [1]: 99.4% (active)
inhibition [2]: 96.2%

Cc1ccc(-c2nnc(NC(=O)c3cc4ccccc4oc3=O)o2)c(C)c1
inhibition [1]: 80.8% (active)
inhibition [2]: 88.6%

CC(C)(C)C(=O)Nc1nnc(-c2ccc(Br)cc2)o1
inhibition [1]: 90.8% (active)
inhibition [2]: 84.1%

CCC(=O)Oc1cccc2ccc(C=Cc3ccccc3F)nc12
inhibition [1]: 92.1% (active)
inhibition [2]: 87.6%

N=c1c2c(-c3ccccc3)c(-c3ccccc3)n(Cc3ccco3)c2ncn1Cc1ccco1
inhibition [1]: 71% (active)
inhibition [2]: 61.5%

Cc1ccc(C(C)C)c(OCc2nn(CC(=O)c3ccc(OC(F)F)cc3)c3[n+]2CCCCC3)c1
inhibition [1]: 100% (active)
inhibition [2]: 99.1%

Nc1ncnc(Sc2nc3ccccc3s2)c1[N+](=O)[O-]
inhibition [1]: 100% (active)
inhibition [2]: 99.4%

Clc1cccc(Nc2nc(NCc3ccco3)c3ccccc3n2)c1
inhibition [1]: 41.8% (active)
inhibition [2]: 5.69%

O=C(NNc1nc2c(F)cc(F)cc2s1)c1coc2ccccc2c1=O
inhibition [1]: -0.752% (inactive)
inhibition [2]: -17.4%

O=C(Nc1nnc(-c2ccc(Cl)cc2)o1)c1ccco1
inhibition [1]: 20% (active)
inhibition [2]: 48.4%

O=C(Nc1nnc(-c2ccc(Cl)cc2)o1)C1CCCCC1
inhibition [1]: 0.632% (inactive)
inhibition [2]: 5.51%

Cc1cccnc1Nc1nc(-c2ccccn2)cs1
inhibition [1]: 100% (active)
inhibition [2]: 100%

O=S1(=O)C=CC2ON=C(c3ccc(Cl)cc3)C21 (centres undefined)
inhibition [1]: 100% (active)
inhibition [2]: 98.3%

Cc1ccc(-n2c(=O)oc3ccc(Cl)cc3c2=O)cc1Cl
inhibition [1]: 100% (active)
inhibition [2]: 101%

Cc1cccc(C(=O)Nc2nc3ccccc3[nH]2)c1
inhibition [1]: 36.9% (active)
inhibition [2]: 35.3%

COc1ccc(-n2c(C)nc3sc4c(c3c2=O)CCCC4)cc1
inhibition [1]: -4.71% (inactive)
inhibition [2]: -14.1%

c1ccc(-c2nnc(SCc3nnc(-c4cccs4)o3)o2)cc1
inhibition [1]: -2.64% (inactive)
inhibition [2]: -5.86%

COc1cc2cc(-c3nc4ccccc4[nH]3)c(N)nc2cc1OC
inhibition [1]: 93.9% (active)
inhibition [2]: 94%

CC(C)c1ccc(-c2csc(NC(=O)c3ccc4c(c3)OCCO4)n2)cc1
inhibition [1]: -4.25% (inactive)
inhibition [2]: -26.1%

COc1cccc(NC(=O)CSc2nnc(-c3ccc(Br)cc3)o2)c1
inhibition [1]: 17.3% (inactive)
inhibition [2]: 19.2%

Cc1ccc(CSCC(=O)Nc2ccc(Cl)c(Cl)c2)cc1
inhibition [1]: 2.65% (inactive)
inhibition [2]: 11.4%

CC(C)c1ccc(Nc2nnc(SCC(=O)Nc3ncc(S(=O)(=O)c4ccc([N+](=O)[O-])cc4)s3)s2)cc1
inhibition [1]: -1.44% (inactive)
inhibition [2]: -2.42%

CC1=NN(C(=O)c2ccccc2)C(O)(c2ccncc2)C1 (centres undefined)
inhibition [1]: 97.7% (active)
inhibition [2]: 94.3%

CCOC(=O)C1=C(c2ccc(C)cc2)C(=O)c2ccccc2C1=O
inhibition [1]: 14.4% (inactive)
inhibition [2]: 16.3%

CCC(=O)Nc1nnc(-c2ccc(C)cc2C)o1
inhibition [1]: 0.727% (inactive)
inhibition [2]: 13.4%

Cn1c(Sc2cnn(-c3ccccc3)c(=O)c2Br)nnc1-c1ccccc1
inhibition [1]: 49.6% (active)
inhibition [2]: 70.7%

COc1cc(CNC(C)c2ccccc2)cc(Cl)c1OCC(=O)Nc1ccccc1 (centres undefined)
inhibition [1]: 29.9% (active)
inhibition [2]: 19%

COc1ccc(N2CCN(Cc3nc(N)nc(Nc4ccc(C)c(Cl)c4)n3)CC2)cc1
inhibition [1]: 27.3% (active)
inhibition [2]: 55.4%

CC(=O)OCCNc1cc(SCc2ccco2)c2nonc2c1[N+](=O)[O-]
inhibition [1]: 14.7% (inactive)
inhibition [2]: 11.3%

Cc1cccc(C)c1OCc1nnc(SCC(=O)NCCc2ccccc2)o1
inhibition [1]: 84.2% (active)
inhibition [2]: 73.9%

CCOC(=O)COc1ccc(S(=O)(=O)Nc2ccc(C)c(C)c2)cc1
inhibition [1]: -1.13% (inactive)
inhibition [2]: 22%

O=C(Nc1ccc(Cl)c(C(F)(F)F)c1)c1csc2c1CCCC2
inhibition [1]: 1.18% (inactive)
inhibition [2]: -27.8%

CCOC(=O)CN(C#N)c1nc(N(C)C)nc(N(C)C)n1
inhibition [1]: 98.5% (active)
inhibition [2]: 98.9%

O=C1CC(c2ccc(Cl)cc2)CC2=C1C(c1ccc(C(F)(F)F)cc1)Nc1ccccc1N2 (centres undefined)
inhibition [1]: -1.45% (inactive)
inhibition [2]: -10.1%

CCn1c(Sc2ncnc3ccccc23)nc2ccccc21
inhibition [1]: 33.7% (active)
inhibition [2]: 57.9%

CC(C)(C)c1cc(Cl)c(O)c(NC(=S)NC(=O)c2cccc3ccccc23)c1
inhibition [1]: 80.4% (active)
inhibition [2]: 78.3%
